Common to all, as to assay: NCI-60 one-dose screen, 48 h (100 = growth as untreated, 0 = no growth, -100 = all killed)
What all share (conditions): 10 µM

Assay [1] relates to NCI-H23 lung.
Assay [2] relates to NCI-H226 lung.
Assay [3] relates to NCI-H322M lung.
For assay [4], the system named is HOP-62 NSCLC.
The test system of assay [5] is NCI-H460 lung.
The test system of assay [6] is NCI-H522 lung.
Assay [7] concerns A549/ATCC NSCLC.
Assay [8] concerns 786-0 renal.
In assay [9] the test system is COLO 205 colon.
The subject of assay [10] is DU-145 prostate.
The subject of assay [11] is K-562 leukemia.
In assay [12] the test system is MALME-3M melanoma.
Assay [13] relates to MDA-MB-231 breast.
Assay [14] deals with SF-268 CNS.
Assay [15] deals with SF-295 CNS.
The test system of assay [16] is SF-539 CNS.
Assay [17] relates to UACC-257 melanoma.
Assay [18] deals with M14 melanoma.
Assay [19] concerns HOP-92 NSCLC.
Assay [20] concerns RXF 393 renal.

SMILES strings stand for the structures. The panel holds about 83,000 compounds, 20% with a hit somewhere; the sample as a whole holds those more often.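 48-hour exposure, single concentration, 96-well plates; percent growth endpoint where 0 means no net growth. Active: below 10.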 Unmarked numbers belong to inactive results. Active and inactive are the calls of the source.

Consider `CCCSc1nc(NC2CC2)c(C#N)c(-c2ccc(OC)cc2)n1`, for which the growth in [1] was 96.4%; in [2] it was 99.4%; in assay [3] it was 89.3%; in assay [4], 84.6%; in assay [5], 85.6%; in assay [6], 93.3%. The growth in assay [7] was 71.8%; in assay [8], 77.1%; in [9], 134%; in [10] it was 98.1%; in assay [11], 92.4%; in assay [12], 134%. Also, the growth in assay [13] is 85%; in assay [14], 80.9%; in assay [15], 78.7%; in [16], 85.6%; in assay [17], 107%; in assay [18], 129%.

Regarding `COc1ccsc1/C=N/NC(=O)c1[nH]c2ccc(Br)cc2c1-c1ccccc1`, the growth in [1] was 9.07% (active); in assay [2], 17.2%; in [3], 34.3%; in assay [4], 26.3%; in [19], -5.64% (active); in assay [6], -34.4% (active). Further, the growth was 11.7% in [7]; 1.8% (active) in assay [8]; -32.4% (active) in assay [9]; 11.7% in assay [10]; 1.22% (active) in assay [11]; 22.3% in assay [12]. The growth was 3.17% (active) in assay [13]; 30.8% in assay [20]; 17.2% in assay [14]; -7.83% (active) in [15]; -18.5% (active) in [16]; 11.4% in [17]. Further, the growth in [18] is 5.95% (active).

For `CN1CCN(c2ccc(Nc3nc(NCCCNC(=O)c4ccc(Cl)cc4)c4sccc4n3)cc2)CC1`, the growth in assay [1] was 81.9%; in assay [2], 79.3%; in assay [3], 91.3%; in [4], 91.9%; in [5] it was 88.9%; in assay [6] it was 103%. Moreover, the growth was 87.8% in [7]; -4.27% (active) in [8]; 92.5% in [9]; 84.2% in assay [10]; 72.6% in assay [12]; 61.1% in [13]. The growth in assay [20] is 37.6%; in assay [14], 77%; in [15], 98%; in assay [16], 18.7%; in [17], 71.9%; in assay [18], 68.6%.

As for `COc1ccc([C@H]2C(C(=O)c3ccc(Cl)cc3)C3(N[C@@H]2c2ccccc2)C(=O)Nc2ccc(Cl)cc23)cc1` (stereo partly drawn), the growth in [1] is -56.2% (active); in assay [2], -56.4% (active); in assay [3] it was 20%; in assay [4] it was -57.2% (active); in assay [19], -26.7% (active); in [6] it was -1.74% (active). Also, the growth in assay [7] was 18.2%; in assay [8] it was -12% (active); in assay [9] it was -89.5% (active); in assay [10] it was 14.6%; in assay [11] it was 3.72% (active); in assay [12], -10.6% (active). Further, the growth in [13] was -68.3% (active); in assay [20], -64.3% (active); in assay [14] it was 20.2%; in assay [15], -63.2% (active); in [16] it was -46.1% (active); in assay [17], 9.2% (active). For the same compound, the growth in [18] was 11%.

On to `CN1CCCN(Cc2ccc(C(=O)Nc3cccc(Nc4ccc5c(O)cccc5n4)c3)cc2C(F)(F)F)CC1`, for which the growth in assay [1] is -82.1% (active); in assay [2] it was 57.4%; in assay [3], -72.1% (active); in [4], -69.8% (active); in [5], -85.3% (active); in [6], -83.4% (active). In addition, the growth was -61.4% (active) in [7]; -74.8% (active) in assay [8]; -64.4% (active) in [9]; -44.5% (active) in [10]; 11.5% in [11]; -95.9% (active) in assay [12]. Moreover, the growth in assay [13] was -75.6% (active); in assay [14], -55.6% (active); in [15], -91% (active); in [16], -98.3% (active); in assay [17] it was -81.3% (active); in assay [18], -84.7% (active).

Consider `O=C(c1ccc(O)cc1)C1[C@H](c2ccccc2Br)[C@@H](c2ccccc2)NC12C(=O)Nc1ccc(Cl)cc12` (stereo partly drawn), for which the growth in assay [1] is -34.8% (active); in assay [2] it was -7.3% (active); in assay [3], 27%; in assay [4], 6.01% (active); in assay [19], -1.49% (active); in [6] it was -47.1% (active). For the same compound, the growth was -4.7% (active) in [7]; 2.9% (active) in assay [8]; -76.9% (active) in assay [9]; 32.5% in assay [10]; 7.61% (active) in [11]; -10.7% (active) in assay [12]. Further, the growth in [13] was -57.3% (active); in assay [20] it was -19.5% (active); in assay [14], 27.7%; in [15], -6.39% (active); in [16], 8.24% (active); in assay [17], 25%. Besides, the growth in assay [18] was 28.4%.

Take `COc1cccc2nc(Nc3ccc(F)c(NC(=O)c4ccc(CN5CCN(C)CC5)c(C(F)(F)F)c4)c3)ccc12`: the growth is -17.8% (active) in [1]; 17% in assay [2]; 32.7% in assay [3]; -36.4% (active) in assay [4]; -22.8% (active) in assay [19]; -60.9% (active) in assay [6]. Moreover, the growth in assay [7] is 18.5%; in [8] it was -66.3% (active); in assay [9], -78.7% (active); in [10], 6.64% (active); in assay [11], -70.8% (active); in assay [12] it was -91.3% (active). Also, the growth in assay [13] was -37.8% (active); in assay [20], -27.1% (active); in [14], 22.2%; in assay [15], -84% (active); in [16], -93.6% (active); in assay [17], -66.5% (active). Also, the growth in [18] was -12% (active).

As for `Cc1ccn2c(C(=O)c3ccc(Br)cc3)cc(-c3cc(-c4ccc(N(C)C)cc4)c(C#N)c(N)n3)c2c1`, the growth in assay [1] is 27.6%; in assay [2], 60.5%; in [3], 41%; in [4], 78.8%; in [5] it was 54.4%; in assay [6] it was 45.3%. Also, the growth was 70.2% in assay [7]; 40.9% in assay [8]; 47.5% in assay [9]; 56.2% in [10]; 68.7% in assay [11]; -1.54% (active) in assay [12]. Further, the growth in assay [13] is 39.5%; in assay [14], 68%; in [15], 68.1%; in assay [16], 24.2%; in assay [17] it was 79.7%; in assay [18] it was 57.7%.
